# Measured values as given in the supplement of paper PMC10515830.
# Structures can show the parent of a compound that is named as a salt.
# Key:
# Details in all cases: 10 µM; exposure time 6 h
# [1] = tested on: Danio rerio larvae (5 dpf); assay: difference in excitability vs DMSO (percentage points); higher = more excitable than DMSO
# In short: (§1)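 Library compounds were tested at 10 µM final in 100 µL egg water on wild-type 5 dpf zebrafish larvae in 96-well plates for 6 h, with 48 larvae per compound. After 3 h, plates at 28.5 ℃ were imaged every 6 s during a 3-h run of moving lines and 100 ms, 400Hz tones. Behaviours were quantified by Z-LaP Tracker and reported as the compound mean less the vehicle control mean, in percentage points.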
# [2] = tested on: Danio rerio larvae (5 dpf); assay: difference in startle response vs DMSO (percentage points); higher = stronger startle than DMSO
# In short: as §1
# [3] = tested on: Danio rerio larvae (5 dpf); assay: difference in activity during first hour vs DMSO (percentage points); higher = more activity than DMSO
# In short: as §1
# [4] = tested on: Danio rerio larvae (5 dpf); assay: difference in habituation to acoustic stimuli vs DMSO (percentage points); higher = more habituation than DMSO
# In short: as §1
# [5] = tested on: Danio rerio larvae (5 dpf); assay: difference in combined optomotor response to red, green and blue moving lines vs DMSO (percentage points); higher = stronger optomotor response than DMSO
# In short: as §1
SMILES,difference in excitability [1],difference in startle response [2],difference in activity during first hour [3],difference in habituation to acoustic stimuli [4],difference [5]
OCCN1C[C@H](O)[C@@H](O)[C@H](O)[C@H]1CO [Miglitol],8.03,3.24,-0.913,-2.04,8.24
COc1c(C)c2c(c(O)c1C/C=C(\C)CCC(=O)OCCN1CCOCC1)C(=O)OC2 [Mycophenolate Mofetil],7.89,-4.66,-3.09,-2.74,1.02
CN(C/C=C/c1ccccc1)Cc1cccc2ccccc12 [Naftifine (hydrochloride)],11.1,-5.96,-7.66,1,7.26
O=C(O)c1cc(/N=N/c2ccc(O)c(C(=O)O)c2)ccc1O [Olsalazine (sodium salt)],-2.93,2.86,0.738,-4.79,-8.04
CCCCCCCC/C=C\CCCCCCCC(=O)NCCO [Oleoyl Ethanolamide],3.95,1.17,2.47,-3.04,-0.503
CC1=C(/C=C/C(C)=C/C=C/C(C)=C/C(=O)O)C(C)(C)CCC1 [all-trans Retinoic Acid],7.11,-8.47,-4.15,-13.5,6.48
O=C(O)Cc1ccccc1Nc1c(Cl)cccc1Cl [Diclofenac (sodium salt)],17.2,-1.39,2.16,-5.15,2.67
CC(C)NCC(O)COc1ccc(CC(N)=O)cc1 (racemic) [(±)-Atenolol],3.98,-0.206,8.47,1.78,1.82
C[C@@](Cc1ccc(O)c(O)c1)(NN)C(=O)O [Carbidopa (hydrate)],5.76,3.77,4.48,-7.23,6.07
C[C@H]1CN(C[C@H](Cc2ccccc2)C(=O)NCC(=O)O)CC[C@@]1(C)c1cccc(O)c1 [Alvimopan],3.61,0.764,-3.96,3.02,-3.48
N[C@@H](CC(=O)N1CCn2c(nnc2C(F)(F)F)C1)Cc1cc(F)c(F)cc1F [(-)-Sitagliptin (phosphate)],10.7,-0.289,-10.7,-3.48,-5.35
O=C(O)CCCCCCCC(=O)O [Azelaic Acid],1.68,4.07,-2.89,4.6,6.08
COc1ccccc1OCC(O)CO (stereo not given) [Guaifenesin],1.91,-2.97,10.9,3.83,6.79
CCN1CCN(Cc2ccc(Nc3ncc(F)c(-c4cc(F)c5nc(C)n(C(C)C)c5c4)n3)nc2)CC1,21.9,1.59,-3.04,0.786,2.57
COC(=O)[C@H](c1ccccc1Cl)N1CCc2sccc2C1 (racemic) [(±)-Clopidogrel (hydrochloride)],11.3,3.2,-4.36,-3.13,8.08
NS(=O)(=O)c1cc(C2(O)NC(=O)c3ccccc32)ccc1Cl (stereo not given) [Chlorthalidone],-10,0.0654,5.83,3.4,-3.83
CC[C@@]1(O)C(=O)OCc2c1cc1n(c2=O)Cc2cc3c(CN(C)C)c(O)ccc3nc2-1 [Topotecan (hydrochloride)],4.94,-0.393,0.473,-4.39,1.01
C[C@]12CC[C@@H]3c4ccc(O)cc4CC[C@H]3[C@@H]1CC[C@@H]2O [17β-Estradiol],14.6,-4.36,-22.1,-4.38,-11.6
CC(C(=O)O)c1cccc(Oc2ccccc2)c1 (stereo not given) [Fenoprofen (calcium salt hydrate)],5.22,0.479,-0.54,-2.86,-2.31
COc1cc(C(=O)NCc2ccc(OCCN(C)C)cc2)cc(OC)c1OC [Trimethobenzamide (hydrochloride)],-3.22,1.06,-0.789,2.91,-5.61
CC(C)C[C@H](NC(=O)[C@H](Cc1ccccc1)NC(=O)c1cnccn1)B(O)O [Bortezomib],2.69,2.81,3.67,-1.33,-0.842
CCCC(CCC)C(=O)O [Valproic Acid (sodium salt)],1.2,1.47,-1.97,-8.1,3.32
CC(Oc1c(Cl)cccc1Cl)C1=NCCN1 (stereo not given) [Lofexidine (hydrochloride)],5.84,4.45,2.08,0.884,10.9
C[C@]12C=CC(=O)C=C1CC[C@@H]1[C@@H]2[C@@H](O)C[C@@]2(C)[C@H]1CC[C@]2(O)C(=O)CO [Prednisolone],1.41,3.42,13.7,0.15,7.45
COc1ccnc(C[S+]([O-])c2nc3cc(OC(F)F)ccc3[nH]2)c1OC (stereo not given) [Pantoprazole],1.4,2.07,3.07,-4.45,5.14
